TGFb inhibitor: blocks TGF-b signaling | HepG2 CAGA-GFP TGF-b/SMAD3 reporter, GFP fluorescence, 18 h; TGF-beta stimulated, 500 pg/mL final | Potency, µM (series often up to 46.1 µM), usual class: inhibitors | 1.2% of 410,000 active; also: nearly all actives have a fitted effect of over 65% in size
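HEPG2 CAGA-GFP, 1000 cells/well; 2 h settle, 37 C; cpd via pin tool; TGF-b 500 pg/mL final; 18 h, 37 C; GFP imaging ex488/em500-530; %Activity normalised to -TGF-b and +DMSO controls; CRC fit, curve class.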
HT1080-NT tox: kills 2HG-producing HT-1080-NT fibrosarcoma cells | Potency, µM (doses to about 46.1 µM), usual class: cytotoxic | 1.6% of 360,000 active | AID 686970 | HT-1080-NT fibrosarcoma viability, CellTiter-Glo ATP luminescence, 48 h;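 also: NT is the 2HG producing partner of a matched IDH1 knockdown line; nearly all actives have a fitted effect of over 55% in size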
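Compounds were tested in concentration-response format on HT-1080-NT cells for 48 hours at 37 degrees C. Cell viability came from CellTiter-Glo luminescence; curves were classified by r2, response magnitude and activity.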
HT1080 IDH1KD tx: HT-1080 IDH1 knockdown cell toxicity (counter line); HT-1080 IDH1 knockdown viability, ATP luminescence, 48 h; Potency, µM (series often up to 46.1 µM), actives largely listed as cytotoxic; 2% of 360,000 active; AID 686971
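IDH1KD HT-1080 cells, 750/well, RPMI + 5% FBS; compound pinned after 2 h settling; 48 h, 37 °C; CellTiter-Glo luminescence; % activity normalised to DMSO and no-cell wells; curves fitted, classed by r2 and efficacy.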
HepG2 viability: counter-screen for TGF-b inhibitors: cytotoxicity in HepG2 cells; HepG2 CAGA-GFP viability, ATP luminescence, 18 h; Potency, µM (titrated, usually from 46.1 µM), most hits filed as cytotoxic; 0.76% of 410,000 active; AID 588856
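HepG2 CAGA-GFP cells (1000/well, DMEM with 1% FBS) received compound, then TGF-beta at 500 pg/mL final, and were incubated 18 hours at 37 degrees C. Viability was read by CellTiter-Glo luminescence. Media-only wells were set as complete cell-killing and DMSO as no toxicity.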
TDP1 cell noCPT: qHTS for Inhibitors of human tyrosyl-DNA phosphodiesterase 1 (TDP1): qHTS in cells in absence of CPT; DT40 Tdp1-/- hTDP1 cells, no CPT, ATP luminescence, 48 h; Potency, µM (highest dose often 46.2 µM), most hits filed as inhibitors; 15% of 420,000 active; AID 686978, 2013; also: nearly all actives have a fitted effect of over 55% in size
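Camptothecin absent (DMSO only). Human TDP1-complemented DT40 knockout cells, 400 cells/well, 37 °C for minimum 48 hr; ATP measured via CellTiter-Glo, 30 min dark incubation, luminescence.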
TDP1 cell CPT: growth inhibition of DT40 Tdp1-/-;hTDP1 cells with camptothecin (screen for TDP1 inhibitors). chicken DT40 Tdp1-/-;hTDP1 cells + 20 nM CPT, ATP luminescence, 48 h. Potency, µM (top dose mostly 46.2 µM), most hits filed as inhibitors. 12% of 420,000 active. AID 686979; also: nearly all actives have a fitted effect of over 55% in size
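Chicken DT40 Tdp1-/- cells complemented with human TDP1, 400 cells/well, exposed to compounds plus 20 nM camptothecin for at least 48 h at 37 C; viability read as ATP content by CellTiter-Glo luminescence.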
Of the large screens only hits and unclear results are named; the others gave an inactive call. The list is not random: actives were taken first. Their share in the collection is about 17%. Calls follow the shape of the dose curve; as a rule, active = well fitted curve in the direction sought with a large enough effect; inconclusive = small, poorly fitted or top-dose-only effect, or another doubt; inactive = no such curve, though single readings can be large; an effect the other way counts as inactive or inconclusive.

Cc1ccc(S(=O)(=O)N2C[C@H]3C(=O)C[C@@H](c4ccc(Cl)cc4)N(S(=O)(=O)c4ccccc4C)[C@H]3C[C@H]2c2ccccc2)cc1	TDP1 cell noCPT inconclusive
CCC1CCCCN1CCCNC(=O)CCC(=O)N1CC(C)Oc2ccccc21 (stereo not drawn)	none
Cc1ccc(NC(=O)CSc2nc(=O)n(Cc3ccncc3)c3c2CCC3)c(C)c1	none
O=C(N=Nc1c(O)[nH]c2ccccc12)Nc1ccccc1	TDP1 cell noCPT inconclusive, TDP1 cell CPT 18µM
CCOc1ccc(NC(=O)CC2C(=O)N(c3ccccc3)C(=O)N2Cc2ccccn2)cc1 (stereo not drawn)	none
Cc1cc(N2CCN(C/C=C/c3ccccc3)CC2)n2ncnc2n1	TDP1 cell noCPT 10µM, TDP1 cell CPT 16µM
Cc1ccc(C)c(-n2c(-c3cccnc3)n[nH]c2=S)c1	none
Cc1cccc(N2CCN(C(=O)c3ccc4ncsc4c3)CC2)c1C	HT1080-NT tox 2.6µM, HT1080 IDH1KD tx 5.8µM, TDP1 cell noCPT 5.2µM, TDP1 cell CPT 2.1µM
CC1(C(=O)Nc2cccc3cccnc23)CCN1Cc1ccccc1OC(F)F (stereo not drawn)	TGFb inhibitor inconclusive, HT1080-NT tox inconclusive, HT1080 IDH1KD tx inconclusive, TDP1 cell noCPT 15µM, TDP1 cell CPT inconclusive
Cc1cccc(NC(=S)N=Nc2c(O)[nH]c3ccccc23)c1	TGFb inhibitor inconclusive, HT1080-NT tox inconclusive, HT1080 IDH1KD tx inconclusive, TDP1 cell noCPT 4.6µM, TDP1 cell CPT 3.3µM
CC(C)(C)OC(=O)N1CCC(c2cc(=O)n3[nH]cc(C(=O)Nc4ccc(F)c(Cl)c4)c3n2)CC1	none
COCCn1c(C)cc(C(=O)COc2ncnc3ccc(Br)cc23)c1C	none
C[C@@H](C(=O)NCc1ccccn1)[C@@H]1C[C@@]1(C)[C@@H](NC(=O)OCc1ccccc1)c1ccccc1	TDP1 cell noCPT 13µM, TDP1 cell CPT 23µM
O=S(=O)(Nc1ccc(O)c2ncccc12)c1ccccc1F	none (no result: HT1080-NT tox, HT1080 IDH1KD tx, TDP1 cell noCPT, TDP1 cell CPT)
COc1cccc(C(=O)Nc2ncc3c(n2)CC(c2ccc(OC)cc2OC)CC3=O)c1 (stereo not drawn)	TGFb inhibitor inconclusive, HT1080-NT tox 7.9µM, HT1080 IDH1KD tx 7.9µM, TDP1 cell noCPT 4.1µM, TDP1 cell CPT 2.9µM
CCOc1c(Br)cc(CNC2CCCCCCC2)cc1OC	TGFb inhibitor inconclusive, HepG2 viability 11.2µM, TDP1 cell noCPT 14.6µM, TDP1 cell CPT 20.6µM
CCOC(=O)N1CCC(NC(=O)c2c(C)nn(-c3cccc(C)c3)c2-n2cccc2)CC1	TDP1 cell noCPT 18.4µM, TDP1 cell CPT 20.6µM (no result: HT1080-NT tox, HT1080 IDH1KD tx)
Cc1cc(C(=O)NNC(=O)NC(C)C)no1	none
O=C1Nc2ccccc2Oc2cc(Oc3ccc(Cl)cc3)ccc21	TDP1 cell noCPT inconclusive (no result: HT1080-NT tox, HT1080 IDH1KD tx)
S=c1[nH]cnc2scc(-c3ccc(Cl)cc3)c12	HT1080 IDH1KD tx inconclusive, TDP1 cell noCPT inconclusive, TDP1 cell CPT inconclusive
Cn1c(NCCCCO)nc2c1c(=O)n(Cc1ccc(Cl)cc1)c(=O)n2C	TDP1 cell noCPT inconclusive, TDP1 cell CPT inconclusive (no result: HT1080-NT tox, HT1080 IDH1KD tx)
CC(C)c1nc(SCC(=O)N2CCCc3ccccc32)c2c(=O)n(C)c(=O)n(C)c2n1	HT1080-NT tox inconclusive, TDP1 cell noCPT 6.5µM, TDP1 cell CPT 7.3µM
COc1ccc(/C=C(/C#N)C(=O)Nc2cccnc2)cc1OC	none
CN1CC(=O)N(CC(=O)N2N=C(c3ccc(Cl)cc3)CC2c2ccco2)C1=O (stereo not drawn)	TDP1 cell noCPT inconclusive, TDP1 cell CPT inconclusive
Cc1nn(Cc2ccc(Cl)cc2Cl)c(C)c1NC(=O)c1sc2ccccc2c1Cl	none
CC(=O)c1ccc(S(=O)(=O)NCc2ccc(C(=O)NCC(c3ccccc3)N(C)C)cc2)cc1 (stereo not drawn)	none
c1nc(NCC2(N3CCOCC3)CCCCC2)c2ccsc2n1	TDP1 cell noCPT 18µM, TDP1 cell CPT 12µM
Cc1c(C(=O)N2CCN(c3ccccn3)CC2)oc2c1C(=O)CC(C)(C)C2	TDP1 cell noCPT inconclusive, TDP1 cell CPT inconclusive
O=C1/C(=C\c2cc([N+](=O)[O-])ccc2O)SC(=S)N1Cc1ccc(Cl)cc1	HT1080-NT tox 23µM, HT1080 IDH1KD tx 23µM, TDP1 cell noCPT 3.7µM, TDP1 cell CPT 16µM
Cc1ccc(S(=O)(=O)NOCc2ccccc2)cc1	TDP1 cell noCPT inconclusive
COc1ccccc1NC(=O)CNC(c1ccccc1)c1ccccc1	TDP1 cell noCPT inconclusive, TDP1 cell CPT inconclusive
Cc1cc(S(=O)(=O)c2ccc([N+](=O)[O-])cn2)ccc1Br	TGFb inhibitor inconclusive, HT1080-NT tox 2.3µM, HT1080 IDH1KD tx 3.7µM, TDP1 cell noCPT 0.33µM, TDP1 cell CPT 0.33µM
CCOc1ccc(Cl)cc1S(=O)(=O)n1nnc2ccccc21	TGFb inhibitor inconclusive, TDP1 cell noCPT inconclusive, TDP1 cell CPT 16µM
Cc1ccccc1Cn1nc(C)c(NC(=O)c2sc3ccccc3c2Cl)c1C	HT1080 IDH1KD tx inconclusive, TDP1 cell noCPT 21µM, TDP1 cell CPT inconclusive
CCOC(=O)c1cccc(NC(=O)CCc2c(C)nn(-c3ccc(N4CCCC4)nn3)c2C)c1	TGFb inhibitor inconclusive, TDP1 cell noCPT 20.6µM, TDP1 cell CPT inconclusive (no result: HT1080-NT tox, HT1080 IDH1KD tx)
C[C@H]1CCCCO[C@@H](CN(C)C(=O)NC2CCCCC2)[C@@H](C)CN([C@@H](C)CO)C(=O)c2cc(NC(=O)Cc3ccccc3)ccc2O1	TDP1 cell noCPT 18µM
CN1CCN(C(c2ccc(F)cc2)c2ccc3cccnc3c2O)CC1 (stereo not drawn)	none
COc1ccc(CNC(=O)C2CCCN(S(=O)(=O)c3ccc(-n4cnnn4)cc3)C2)cc1 (stereo not drawn)	none
O=C(Cc1c[nH]c2ccccc12)Nc1nc2ccccc2[nH]1	none
OC[C@@H]1CN(Cc2cccnc2)C[C@H](n2cnc3c(N4CCN(c5ccccc5)CC4)ncnc32)O1	TDP1 cell noCPT 16.4µM, TDP1 cell CPT inconclusive
O=C1NC(Cc2ccc(O)cc2)c2nc3ccc(Br)cc3c(=O)n2-c2cc3ccccc3cc21 (stereo not drawn)	TGFb inhibitor 13µM, HT1080-NT tox 16µM, HT1080 IDH1KD tx 13µM, TDP1 cell noCPT 9.2µM, TDP1 cell CPT 12µM
O=C(NNCc1ccc(O)cc1)c1ccccc1Cl	none

Screening data as filed in PubChem.
